Shiga inhibitor: A qHTS for Small Molecule Inhibitors of Shiga Toxin | Vero cells, Shiga toxin protein synthesis inhibition reporter | inhibition, % at 38.7 µM | 290,000 compounds, 9.2% hits | AID 2315, 2010; in the data active = inhibition mostly above about 28%, no sharp cut-off; inactive = mostly below about 43%
NS1 inh: qHTS Assay for Inhibitors of Influenza NS1 Protein Function; Potency, µM (highest dose often 46.1 µM); 270,000 compounds, 0.4% hits; calls by dose curve; also: actives are rising curves; nearly all actives have a fitted effect of over 50% in size
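Compounds were scored for reversing the slow growth caused by influenza A NS1 in S. cerevisiae, measured by optical density at 600 nm. Assay medium contained 2% galactose at pH 6.0; NS1-free yeast of the same strain were the positive control.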
Pf growth 48h: Primary qHTS for delayed death inhibitors of the malarial parasite plastid, 48 hour incubation | P. falciparum luciferase growth in erythrocytes, 48 h | AID 504832, 2011 | 310,000 compounds, 5.9% hits | Potency, µM (series often up to 28.7 µM), most hits filed as inhibitors
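A one-generation exposure of luciferase-tagged malaria parasites in RPMI 1640/Albumax erythrocyte culture, 37 C and 5% CO2. Inhibition is inferred from decreased luminescence after adding detection reagent.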
Pf growth 96h: Primary qHTS for delayed death inhibitors of the malarial parasite plastid, 96 hour incubation | 320,000 compounds, 6.9% hits | Potency, µM (titrated, usually from 28.7 µM), most hits filed as inhibitors | P. falciparum luciferase reporter growth, 96 h
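Two parasite generations (96 h, 37 C, 5% CO2) of compound exposure in infected erythrocytes (0.05% parasitemia, 2% hematocrit). Luciferase-reporter P. falciparum; decreased luminescence indicates inhibited growth, aimed at apicoplast-acting delayed death.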
CHX counter: Cycloheximide Counterscreen for Small Molecule Inhibitors of Shiga Toxin | cell reporter, cycloheximide protein synthesis inhibition counterscreen | max response, % | 300,000 compounds, 12% hits; in the data active = max response mostly above about 13%, no sharp cut-off; inactive = mostly below about 14%; also: read at 38.3 µM for the half of the compounds with a filed dose
Each line names hits and unclear results; the compound was inactive in the other large screens. The list is not random: actives were taken first. Their share in the collection is about 21%. Unless noted, calls follow the shape of the dose curve; as a rule, active = well fitted inhibition curve with a large enough effect; inconclusive = small, poorly fitted or top-dose-only effect, or another doubt; inactive = no such curve, though single readings can be large or run the other way.

O=C(Nc1ccc(OC(F)F)c(Cl)c1)c1ccccn1	Shiga inhibitor 93.9, CHX counter 41.3 (no result: NS1 inh)
COc1ccc([N+](=O)[O-])cc1NC(=O)c1ccccc1SC	none (no result: NS1 inh)
CCOc1ccc(NC(=O)c2oc3ccccc3c2NC(=O)C2CC2)cc1	none (no result: Shiga inhibitor, Pf growth 48h, Pf growth 96h, CHX counter)
Cc1cc(N/N=C/c2ccncc2)c([N+](=O)[O-])cc1[N+](=O)[O-]	Pf growth 48h inconclusive, Pf growth 96h inconclusive
Cn1c(-c2ccc(CN3CCCCC3)o2)nc2ccccc21	Shiga inhibitor 84, CHX counter 26
O=C(Nc1ccc(F)cc1)C1=CC(=O)N2CCN=C2S1	Pf growth 48h inconclusive (no result: NS1 inh)
Cc1ccc2[nH]c(=O)c(C(c3nnnn3C(C)(C)C)N3CCN(C(=O)c4ccco4)CC3)cc2c1 (configuration not stated)	Pf growth 48h 9.28µM, Pf growth 96h inconclusive
COc1ccc(C2CCCN2C(=S)Nc2cccc(C)c2C)cc1OC (configuration not stated)	Pf growth 48h 11.7µM, Pf growth 96h inconclusive (no result: NS1 inh)
Cc1cc(C)n(C(=O)Cn2nc([N+](=O)[O-])c(Br)c2C)n1	none (no result: NS1 inh)
COc1ccc(CCNC(=O)Cn2nc(C)n3nc(-c4ccccc4)cc3c2=O)cc1OC	none
Cc1cc(C)c(NC(=O)COC(=O)c2cc([N+](=O)[O-])ccc2N2CCOCC2)c(C)c1	none
Cc1[nH]n(-c2ccccc2)c(=O)c1C=NC1CCCCC1	Shiga inhibitor 49, CHX counter 14 (no result: NS1 inh)
Cc1ccc(NC(=O)c2c(C(F)(F)F)nn(C)c2SCc2cccc(C(F)(F)F)c2)cc1C	Shiga inhibitor 51.4, Pf growth 48h inconclusive, Pf growth 96h inconclusive, CHX counter 20.3
COC(C(=O)Nc1ccnn1C1CCN(Cc2cnn(C(C)C)c2)CC1)c1ccccc1 (configuration not stated)	Pf growth 48h inconclusive
Cc1ccc(S(=O)(=O)N2CCCC2)cc1C(=O)NCC(C)(C)N1CCOCC1	none (no result: Shiga inhibitor, NS1 inh, CHX counter)
O=C(Oc1ccc(C(=S)N2CCOCC2)cc1)c1ccccc1F	none
Cc1cc(-c2c(C)[nH]n(-c3ccccc3)c2=O)n(-c2ccccc2)n1	NS1 inh inconclusive
COc1cc2oc(=O)cc(-c3cccc(-c4ccc(C(C)=O)cc4)c3)c2c(OC)c1OC	Shiga inhibitor active, CHX counter 39 (no result: NS1 inh, Pf growth 48h, Pf growth 96h)
CCCCCCCCCCCCCCCC[n+]1cccc2ccccc21	Pf growth 48h 0.83µM, Pf growth 96h inconclusive
Cc1nn(-c2ccccc2)c2c1C(c1cccnc1)N1C=C(S(=O)(=O)N3CCCCC3)C=CC1=N2 (configuration not stated)	Pf growth 48h 1.9µM
O=C(Cn1ccc2ccccc2c1=O)NCC(=O)N1CCN(c2ccc(F)cc2)CC1	Pf growth 96h inconclusive
O=C(NCC(=O)N1CCN(S(=O)(=O)c2ccccc2)CC1)c1ccc2ccccc2c1	none (no result: Shiga inhibitor, NS1 inh, CHX counter)
CN(C)c1ccc(/C=C/C=N/Nc2nc(N3CCOCC3)nc(N3CCOCC3)n2)cc1	none (no result: NS1 inh)
CC(=O)Nc1ccc(S(=O)(=O)NCCC(=O)OCc2csc(CC(=O)Nc3ccccc3C)n2)cc1	Pf growth 48h 12µM, Pf growth 96h inconclusive (no result: Shiga inhibitor, NS1 inh, CHX counter)
Cc1cc(N2CCN(c3ccccc3)CC2)n2c(n1)nc1ccccc12	Pf growth 48h 5.9µM, Pf growth 96h inconclusive
COc1cc(-c2nc3ccccn3c2/N=C/c2ccc(F)cc2)ccc1O	Pf growth 96h inconclusive, CHX counter 16 (no result: NS1 inh)
CCCCc1nc2cc(C(=O)N3CCCCC3CC(=O)OCC)ccc2o1 (configuration not stated)	CHX counter 31
Clc1ccc(-c2csc(N/N=C/c3ccc4c(c3)OCO4)n2)cc1	Pf growth 48h inconclusive, Pf growth 96h inconclusive
Nc1c(-c2ccc3c(c2)OCCO3)oc2ccccc2c1=O	Shiga inhibitor 70, CHX counter 33
O=c1c2ccccc2oc2ccc(NCCCn3ccnc3)cc12	Shiga inhibitor 54, CHX counter 33
CC1=CCC2(CO)COC(c3ccccc3O)C1C2 (configuration not stated)	none
COc1ccc(S(=O)(=O)N2CCC(C(=O)N[C@@H](C)C(=O)NC3CCCC3)CC2)cc1	none
O=C(Nc1ccc2cn[nH]c2c1)c1ccc(Cl)c(S(=O)(=O)N2CCOCC2)c1	Pf growth 48h inconclusive, Pf growth 96h inconclusive, CHX counter 45
Cc1cc(C)n(-c2ccc(Cl)c(C(=O)Nc3cc(C(F)(F)F)ccc3Cl)n2)n1	none
O=C(Nc1ccc(S(=O)(=O)NCc2ccco2)cc1)c1cccc(F)c1	Shiga inhibitor 37
CCOc1ccc(N(CC(=O)NCCOc2ccc(C)cc2)S(=O)(=O)c2ccccc2)cc1	Pf growth 48h 10.4µM, Pf growth 96h inconclusive
COc1ccc2nc(SCC(=O)NCc3ccccc3)[nH]c2c1	Pf growth 96h inconclusive
COc1ccc2cc(C(N)=O)c(=Nc3ccccc3)oc2c1	Pf growth 96h inconclusive (no result: NS1 inh)
CC(C)(C)C(=O)NNC(=O)c1cc2sccc2s1	none
O=C(O)c1sc2cc(C(F)(F)F)cnc2c1-c1ccccc1	none
CN(C)CCNCCCOc1ccccc1-c1ccccc1	Pf growth 48h 2.6µM
CC1=NN(c2ccccc2)C(=O)C1C(=O)c1cc([N+](=O)[O-])cc([N+](=O)[O-])c1 (configuration not stated)	none (no result: NS1 inh)
COc1cccc(NC(=O)Nc2ccc3c(c2)CCC3)c1	Shiga inhibitor 75, Pf growth 96h inconclusive, CHX counter 39
Clc1ccc(-c2nnc3n2CCCCS3)cc1	none
CC1CCc2nc(NC(=O)Nc3ccc4c(c3)OCO4)sc2C1 (configuration not stated)	Shiga inhibitor 91, Pf growth 96h inconclusive, CHX counter 45
Cc1cccc(C(=O)N2CCN(c3ccc(C(F)(F)F)cn3)CC2)c1C	none (no result: Pf growth 48h)
c1ccc(CN2CCN(C(c3ccccc3)c3nnnn3Cc3ccccc3)CC2)cc1 (configuration not stated)	Pf growth 48h inconclusive
Cc1ccc(NCC(=O)NNC2=NCCC2)c(C)c1	none
O=C(CNC(=O)c1ccccc1F)N/N=C/c1cccs1	Shiga inhibitor 53.2, CHX counter 30.0
CC(C)C(NC(=O)CCNC(=O)c1ccc(C(C)(C)C)cc1)c1nc2ccccc2[nH]1 (configuration not stated)	Pf growth 48h 8.3µM, Pf growth 96h inconclusive (no result: Shiga inhibitor, NS1 inh, CHX counter)
COC(=O)c1ccc(NC(=O)CSCc2ccccc2)cc1	none (no result: Pf growth 48h)
O=C(Nc1ccc(S(=O)(=O)N2CCCC2)cc1)c1ccc(CN2CCc3ccccc3C2)cc1	Pf growth 48h inconclusive
CCOC(=O)c1ccc(NC(=O)NC2CC3CCC(C2)N3Cc2nnnn2C(C)(C)C)cc1 (configuration not stated)	Pf growth 48h 2.08µM
CC1CCCCC12NC(=O)N(CC(=O)NC(=O)Nc1ccc3c(c1)OCCO3)C2=O (configuration not stated)	Shiga inhibitor 104.8, CHX counter 33.2
N#Cc1ccc(-c2ccc(OCC(=O)NCC(=O)Nc3ccc(F)c(F)c3F)cc2)cc1	none
O=C1NC(=O)/C(=C\c2cn(CC(=O)N3CCOCC3)c3ccccc23)S1	none
Cn1ccsc1=NC(=O)c1ccccc1OC(F)F	Pf growth 96h inconclusive
Cc1cc(=O)n2[nH]c(CCC(=O)O)nc2n1	none
COc1ccc(Br)cc1/C=N/NC(=O)c1cc(OC)c(OC)c(OC)c1	none
CCn1cc(C(=O)N(C)Cc2ccc(OC(F)F)cc2)c(=O)c2ccc(C)nc21	none
